Screening data (PubChem BioAssay)
FLuc inh = Firefly luciferase inhibition profiling of diverse chemical library using quantitative high-throughput screening. Luciferin 4-monooxygenase (Photinus pyralis), P08659. purified P. pyralis luciferase, luminescence, biochemical. 76,000 tested, 2.5% active. Potency, µM (top dose mostly 115 µM), most hits filed as inhibitors; note: nearly all actives have a fitted effect of over 65% in size
Target sequence (P08659 whole entry, looked up): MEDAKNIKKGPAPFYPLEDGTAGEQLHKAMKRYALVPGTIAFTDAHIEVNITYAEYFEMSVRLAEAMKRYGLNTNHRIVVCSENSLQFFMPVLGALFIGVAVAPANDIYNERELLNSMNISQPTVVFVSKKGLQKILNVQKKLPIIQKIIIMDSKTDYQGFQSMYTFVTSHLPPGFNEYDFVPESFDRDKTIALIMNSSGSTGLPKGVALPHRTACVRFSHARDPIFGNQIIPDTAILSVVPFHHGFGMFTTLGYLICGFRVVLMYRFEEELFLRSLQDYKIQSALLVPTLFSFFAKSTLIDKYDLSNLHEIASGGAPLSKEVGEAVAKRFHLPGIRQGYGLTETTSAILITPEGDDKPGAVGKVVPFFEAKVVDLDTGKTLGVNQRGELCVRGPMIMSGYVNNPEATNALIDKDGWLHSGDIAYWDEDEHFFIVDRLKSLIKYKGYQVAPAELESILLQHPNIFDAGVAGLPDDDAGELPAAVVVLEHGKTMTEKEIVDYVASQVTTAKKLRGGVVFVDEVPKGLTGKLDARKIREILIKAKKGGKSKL
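Cell-free enzyme assay, 10nM P. pyralis luciferase, luciferin and ATP each at 10uM. Inhibition profiled over a 6-point titration, read as luminescence.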
GPT2 inhibitor = Primary qHTS assay for inhibitors of Glutamate pyruvate transaminase 2 (GPT2) | Alanine aminotransferase 2 (Homo sapiens), Q8TD30 | Recombinant GPT2, coupled pyruvate oxidase/HRP Amplex Red fluorescence | Potency, µM (series often up to 57.7 µM), without a hit: at the highest dose activity change, negative = inhibition, actives largely listed as inhibitors | 100,000 tested, 0.25% active | AID 1671188, 2021; note: nearly all actives have a fitted effect of over 60% in size
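Recombinant GPT2 (10ng/uL) with 250uM a-KG and 2mM L-alanine, 30 min at room temperature, in HEPES pH 7.5 buffer. Pyruvate detected by pyruvate oxidase/HRP/Amplex Red fluorescence after 30 min in the dark; AOA (50uM) as positive control.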
HEK293 tox = Cytotoxic Profiling in HEK 293 Cell Line of Diverse Libraries Using Quantitative High-Throughput Screening | Potency, µM (highest dose often 115 µM), without a hit: top-dose activity change, negative = cytotoxicity, usual class: inhibitors | AID 1345083, 2018 | HEK 293 viability, ATP luminescence (CellTiter-Glo), 48-72 h | 94,000 tested, 6.6% active; note: nearly all actives have a fitted effect of over 60% in size
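HEK 293 cells seeded at 250 cells/well were exposed to compound for 48 or 72 hr at 37 degree Celsius. Viability taken as ATP content by CellTiter-Glo luminescence.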
hNpr1 antagonist = Natriuretic polypeptide receptor (hNpr1) antagonism - Primary qHTS; Potency, µM (highest dose often 46.3 µM), for the others: at the top dose activity change, negative = inhibition, actives largely listed as inhibitors; Atrial natriuretic peptide receptor 1 (Homo sapiens), P16066; 76,000 tested, 1.6% active; HEK293 hNpr1 GloSensor cGMP, ANP-stimulated luminescence; calls by dose curve; note: nearly all actives have a fitted effect of over 60% in size
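HEK293 cells stably expressing human Npr1 and cGMP GloSensor pGS-40F, loaded 2 h with 2% GloSensor reagent, given compound 30 min at room temperature. Luminescence read before and 20 min after 0.1 nM hNppA.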
NIH3T3 tox = Cytotoxic Profiling in NIH 3T3 Cell Line of Diverse Libraries Using Quantitative High-Throughput Screening; AID 1345082, 2018; NIH 3T3 viability, CellTiter-Glo ATP luminescence, 48-72 h; 94,000 tested, 4.3% active; Potency, µM (highest dose often 96.7 µM), for inactives: at the highest dose activity change, negative = cytotoxicity, hits mostly inhibitors; note: nearly all actives have a fitted effect of over 55% in size
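Mouse fibroblast NIH 3T3 cells, 400 per well, received compound via pintool and were incubated for 48 or 72 hr prior to CellTiter-Glo ATP luminescence measurement.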
* hit, by the source's call; i = inactive; ? = inconclusive; . = no result shown; [ ] = another dose, or the depositor's remark. A selection: hits, their analogues and other compounds. The true share with any hit is near 10%. Unless noted, calls come from the whole dose curve; as a rule, active = well fitted curve in the direction sought with a large enough effect; inconclusive = small, poorly fitted or top-dose-only effect, or another doubt; inactive = no such curve, though single readings can be large; an effect the other way counts as inactive or inconclusive. % is set by controls: 0 for no effect and ±100 for the full control effect; potency is the fitted concentration of half-maximal effect.

SMILES	FLuc inh	GPT2 inhibitor	HEK293 tox	hNpr1 antagonist	NIH3T3 tox
COc1ccc(-n2nc(C)c([C@@H]3C=C[C@@H](NCc4ccc(F)cc4)C3)c2C)cc1	25.1µM*	-7.9%[88.5 µM]	28.2µM*	?	31.6µM*
O=C(Nc1cccc(C(F)(F)F)c1)O[C@@H]1CO[C@H]2[C@@H]1OC[C@@H]2NC(=S)Nc1ccc(Cl)cc1	i	0.2%	44.7µM*	-26.0%	?
Cc1cccc(NC(=O)N2CCc3c(c4ccccc4n3C)C2)c1C	i	i	?	-2.6%	?
O=C(NCC(F)(F)F)C1CCCCN1Cc1ccc(-c2cccs2)cc1 (stereo not drawn)	.	-6.6%	-5.6%	.	-1.9%
COc1ccc(-c2cn3cc(C(=O)N4CCCC4)nc3c(=O)n2CC2CC2)c(F)c1	i	?	31.6µM*	-25.5%	31.6µM*
O=C(CNC(=O)c1cccc(-c2ccc(C(F)(F)F)cc2)c1)NCCc1ccc(Cl)cc1	.	i	15.8µM*	.	-22.7%
COc1ccc(-c2ccc(COc3ccc4c(cnn4CCC(=O)O)c3)cc2)c(Cl)c1	?	-1.9%[88.5 µM]	?	-1.9%[70.6 µM]	-18.5%[138 µM]
CCC1Oc2ccc(NC(=O)Cc3ccc(F)cc3)cc2CN(Cc2ccccc2F)C1=O (stereo not drawn)	i	i	44.7µM*	-15.4%	?
C=CCCC(CN1CCSCC1)Oc1ccc(C#N)cn1 (stereo not drawn)	i	-5.3%	-13.7%	5.0%	?
Cc1nn(-c2ccc(F)cc2)c(Oc2ccccc2)c1CCC(=O)N1CCOCC1	i	-2.8%	?	-16.1%	?
COCCN1Cc2ccc(Nc3cccnc3)nc2C(C)(C(=O)Nc2ccccc2C)C1 (stereo not drawn)	63.1µM*	4.2%[88.5 µM]	?	-8.0%[70.6 µM]	?
CCc1noc(-c2cccn3c(CNC(=O)c4ccc5ccccc5n4)nnc23)n1	i	-1.1%	35.5µM*	-6.3%	?
CC(C)c1nc2c(c(-c3ccc(O)cc3)n1)CCN(Cc1ccc(F)cc1)CC2	i	-0.5%	?	2.6%	?
COc1ccccc1NC(=O)N1CCc2cc(OC)c(OC)cc2C1CNC(=O)NC(C)(C)C (stereo not drawn)	i	4.4%	?	3.8%	4.7%
CN1C(=O)[C@@H]2C[C@@H](CN2Cc2ccc3ccccc3n2)Oc2ccccc21	i	1.8%[88.5 µM]	?	-13.3%[70.6 µM]	79.4µM*
COc1ccc(-c2cc(C(=O)NCc3ccnc(N)c3)c3c(c2)ncn3C)cc1	i	-6.1%[88.5 µM]	?	-7.6%[70.6 µM]	?
O=C(NCCc1ccc(F)cc1)C1CCN(c2nccc(Nc3ccccc3F)n2)CC1	.	i	28.2µM*	.	?
CC(=O)NC1CCCN(c2ccc3nnc(-c4ccccc4)n3n2)C1 (stereo not drawn)	.	.	-12.8%	.	-25.4%
COc1ccc(-c2noc([C@@H]3CCCN3C(=O)c3ccc(Cl)cc3)n2)cc1OC	i	i	?	-0.5%	?
Cc1nn(-c2ccc(C(F)(F)F)cc2)c(C)c1[C@@H]1C=C[C@@H](NC(=O)COCC(=O)O)C1	i	1.5%	-1.2%	6.0%	-1.4%
CCCn1ncnc1C(C)Nc1cc(C(C)C)nc2cc(C)nn12 (stereo not drawn)	i	4.9%	?	4.0%	35.5µM*
Cc1nn2c(c1-c1ccccc1OCc1ccccc1)N(Cc1ccc(OCC(=O)O)cc1)CCC2	i	i	-13.8%	0.0%	25.1µM*
Cn1cnc2cc(-c3ccc(N4CCOCC4)cc3)cc(C(=O)NCc3cccnc3)c21	i	i	1.2%[172 µM]	-0.9%[70.6 µM]	89.1µM*
O=C(c1ccco1)N1CC(Oc2ccc(-c3nc(-c4ccccc4)no3)cc2)C1	?	-16.5%	20µM*	?	28.2µM*
N#Cc1ccccc1S(=O)(=O)N[C@H]1CO[C@H]2[C@@H]1OC[C@H]2OC(=O)Nc1ccc(Oc2ccccc2)cc1	39.8µM*	1.2%	?	11.2µM*	?
SMILES	FLuc inh	GPT2 inhibitor	HEK293 tox	hNpr1 antagonist	NIH3T3 tox
CNC(=O)c1cc(C)nc2onc(C3CCCN(C(=O)CN(C)C)C3)c12 (stereo not drawn)	.	.	-7.4%	.	-4.5%
CCC(NC(=O)c1ccc2nc(-c3ccc(F)cc3)cn2c1)c1cccnc1 (stereo not drawn)	15.8µM*	?	?	1.5%	?
COc1ccc2nc([C@H]3CCN(CCCc4ccccc4)C3)[nH]c2c1	70.8µM*	-0.3%[88.5 µM]	63.1µM*	-0.3%[70.6 µM]	?
COC[C@@H]1OCCN(C(=O)NCc2ccc(C)cc2)[C@H]1c1ccccc1	.	-5.1%	-5.1%	.	-14.9%
CCOC(=O)C1=CN(CC(=O)Nc2c(C)cccc2C)S(=O)(=O)N=C1C	i	1.2%	-2.8%	-16.6%	-6.8%
CN(CCC(O)c1ccccc1)c1nccc(-c2cccnc2)n1 (stereo not drawn)	i	-9.0%	31.6µM*	4.2%	?
COc1ccc(-c2cc(N3CCC(NC(=O)c4ccccc4)CC3)n[nH]2)cc1	i	-9.5%	?	-17.5%	?
O=C(NCc1ccccc1)Nc1cccc(-c2nnc3n2CCCC3)c1	i	i	?	-2.7%	-14.2%
COc1ccc(CN2CC3(CCN(C(=O)Nc4cccc(C)c4)CC3)C2=O)cc1	i	-3.9%	-26.0%	-24.8%	-35.0%
CN(C(=O)c1cnc2n1CCN(CCc1ccccc1)CC2)c1ccccc1	i	-6.8%[88.5 µM]	?	-2.1%[70.6 µM]	?
Cc1ccc(C(=O)N2CCC3(CC2)NC(=O)N(c2cccc(Cl)c2)N3)c(C)c1	i	?	?	0.0%	?
Cc1cccc(CN2C[C@@H]3C(=O)N(CCCN4CCCC4=O)C(=O)[C@@H]3C2)c1	i	i	6.6%	-1.1%	i
COCCCNC(=O)c1cn2cc(-c3ccc(C(F)(F)F)cc3)sc2n1	.	-19.7%	?	.	?
O=C1NC2(CCCN(Cc3cccc4ccccc34)C2)Oc2ccccc21 (stereo not drawn)	i	2.8%	?	-3.1%	?
S=C(Nc1ccccc1)N[C@H]1CO[C@H]2[C@@H]1OC[C@H]2OCc1ccccc1	i	i	?	-19.1%[70.6 µM]	-18.9%[138 µM]
